From PubChem BioAssay AID1159580 (chemical genetic matrix, 2015)
In all, about 5,500 compounds went through this assay and about 2,000 (36%) were called active. Not shown: some 18% with an inconclusive outcome. Some of the results follow. Values without a mark were called inactive. Cut-off read from the data, not from the text of the source: active = normalized growth mostly below about 0.91 (no sharp cut-off); inconclusive = no clear call, values can overlap the other calls; inactive = mostly above about 0.92.

Test: chemical genetic growth profiling, strain panel (AID 1159580);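 note: tested at 20 µM; growth read once vehicle control cultures reached saturation at 30 °C; 1 = growth at the plate median or of vehicle wells; lower values mean less growth of the strain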
Settings: S. cerevisiae deletion strains, growth OD
[1] = locus YHR030C, strain SLT2, hits give low values
[2] = locus YHR079C, strain IRE1, hits give low values
[3] = locus YJL095W, strain BCK1, hits give low values
[4] = locus YJR066W, strain TOR1, hits give low values
[5] = locus YLR113W, strain HOG1, hits give low values
[6] = locus YNL183C, strain NPR1, hits give low values
[7] = locus YOR231W, strain MKK1, hits give low values
[8] = locus YPL256C, strain CLN2, hits give low values

## N#C/C(=C\c1ccc(C(F)(F)F)cc1)c1ccc(O)cc1
Locus YAR019C, strain CDC15, hits give low values
  normalized growth: 0.969
Locus YBL105C, strain PKC1, hits give low values
  normalized growth: 0.968
Locus YBR135W, strain CKS1, hits give low values
  normalized growth: 0.965
Locus YBR136W, strain MEC1, hits give low values
  normalized growth: 0.97
Locus YBR160W, strain CDC28, hits give low values
  normalized growth: 0.976
Locus YDL017W, strain CDC7, hits give low values
  normalized growth: 0.966
Locus YDL028C, strain MPS1, hits give low values
  normalized growth: 0.976
Locus YDL101C, strain DUN1, hits give low values
  normalized growth: 0.979
Locus YDL108W, strain KIN28, hits give low values
  normalized growth: 0.972
Locus YDL132W, strain cdc53, hits give low values
  normalized growth: 0.973
Locus YDL214C, strain PRR2, hits give low values
  normalized growth: 0.478 (active)
Locus YDR052C, strain DBF4, hits give low values
  normalized growth: 0.988
Locus YDR054C, strain cdc34, hits give low values
  normalized growth: 0.96
Locus YDR226W, strain ADK1, hits give low values
  normalized growth: 0.969
Locus YDR477W, strain SNF1, hits give low values
  normalized growth: 0.497 (active)
Locus YER123W, strain YCK3, hits give low values
  normalized growth: 0.508 (active)
Locus YER133W, strain GLC7, hits give low values
  normalized growth: 0.492 (active)
Locus YFL009W, strain cdc4, hits give low values
  normalized growth: 0.967
Locus YFL029C, strain CAK1, hits give low values
  normalized growth: 0.978
Locus YFR003C, strain YPI1, hits give low values
  normalized growth: 0.971
Locus YFR019W, strain FAB1, hits give low values
  normalized growth: 0.647 (active)
Locus YFR028C, strain CDC14, hits give low values
  normalized growth: 0.964
Locus YGR040W, strain KSS1, hits give low values
  normalized growth: 0.53 (active)
Locus YGR052W, strain FMP48, hits give low values
  normalized growth: 0.5 (active)
Locus YGR092W, strain DBF2, hits give low values
  normalized growth: 0.365 (active)
[1]
  normalized growth: 0.308 (active)
[2]
  normalized growth: 0.334 (active)
Locus YHR082C, strain KSP1, hits give low values
  normalized growth: 0.492 (active)
Locus YHR205W, strain SCH9, hits give low values
  normalized growth: 0.359 (active)
Locus YIL147C, strain SLN1, hits give low values
  normalized growth: 0.974
[3]
  normalized growth: 0.464 (active)
Locus YJL128C, strain PBS2, hits give low values
  normalized growth: 0.913
Locus YJL157C, strain FAR1, hits give low values
  normalized growth: 0.47 (active)
Locus YJR016C, strain ILV3, hits give low values
  normalized growth: 0.974
Locus YJR066W, strain TOR1 (second series), hits give low values
  normalized growth: 0.29 (active)
[4]
  normalized growth: 0.435 (active)
Locus YKL048C, strain ELM1, hits give low values
  normalized growth: 0.411 (active)
Locus YKL067W, strain YNK1, hits give low values
  normalized growth: 0.525 (active)
Locus YKL101W, strain HSL1, hits give low values
  normalized growth: 0.465 (active)
Locus YKL193C, strain SDS22, hits give low values
  normalized growth: 0.972
Locus YKL203C, strain TOR2, hits give low values
  normalized growth: 0.428 (active)
[5]
  normalized growth: 0.431 (active)
Locus YLR133W, strain CKI1, hits give low values
  normalized growth: 0.498 (active)
Locus YLR403W, strain SFP1, hits give low values
  normalized growth: 0.445 (active)
Locus YML070W, strain DAK1, hits give low values
  normalized growth: 0.535 (active)
Locus YMR001C, strain CDC5, hits give low values
  normalized growth: 0.96
Locus YMR205C, strain PFK2 (second series), hits give low values
  normalized growth: 0.54 (active)
Locus YMR277W, strain FCP1, hits give low values
  normalized growth: 0.963
Locus YNL006W, strain LST8, hits give low values
  normalized growth: 0.959
Locus YNL020C, strain ARK1, hits give low values
  normalized growth: 0.45 (active)
Locus YNL161W, strain CBK1, hits give low values
  normalized growth: 0.967
[6]
  normalized growth: 0.467 (active)
Locus YNL207W, strain RIO2, hits give low values
  normalized growth: 0.961
Locus YNL222W, strain SSU72, hits give low values
  normalized growth: 0.964
Locus YNL307C, strain MCK1 (second series), hits give low values
  normalized growth: 0.395 (active)
Locus YOL078W, strain AVO1, hits give low values
  normalized growth: 0.973
Locus YOL136C, strain PFK27, hits give low values
  normalized growth: 0.492 (active)
Locus YOR061W, strain CKA2, hits give low values
  normalized growth: 0.43 (active)
Locus YOR119C, strain RIO1, hits give low values
  normalized growth: 0.498 (active)
[7]
  normalized growth: 0.469 (active)
Locus YOR329C, strain SCD5, hits give low values
  normalized growth: 0.962
Locus YPL031C, strain PHO85, hits give low values
  normalized growth: 0.421 (active)
Locus YPL153C, strain RAD53, hits give low values
  normalized growth: 0.444 (active)
Locus YPL204W, strain HRR25, hits give low values
  normalized growth: 0.453 (active)
Locus YPL209C, strain IPL1, hits give low values
  normalized growth: 0.965
[8]
  normalized growth: 0.427 (active)
Locus YPR025C, strain CCL1, hits give low values
  normalized growth: 0.971
Locus YPR106W, strain ISR1, hits give low values
  normalized growth: 0.965
Locus YPR111W, strain DBF20, hits give low values
  normalized growth: 0.953
Strain NNK1, hits give low values
  normalized growth: 0.95
Strain TSCII, hits give low values
  normalized growth: 0.967

## CC(O)Cn1cnc2c1c(=O)n(C)c(=O)n2C (centres undefined)
[1]
  normalized growth: 1.05
[2]
  normalized growth: 1.07
[3]
  normalized growth: 1.05
[4]
  normalized growth: 0.991
[5]
  normalized growth: 1.04
[6]
  normalized growth: 1
[7]
  normalized growth: 1.03
[8]
  normalized growth: 1.04
